In general, AC50 refers to the concentration at which the activity in the assay is half-maximal.

Results filed as inconclusive are left out. Activity calls are given as the source filed them. The calls were made as follows, unless noted: active = hit-call score of the fitted dose curve at least 0.9, where 1 is the maximum; inactive = score below 0.9.

Test [1] concerns the target Estrogen-related receptor gamma (Homo sapiens) (UniProt P62508). In words: ATG_ERRg_TRANS: Attagene TRANS-FACTORIAL HepG2 Assay for human Estrogen-Related Receptor gamma (ERRg) (AID 2282977; active = hit-call score of the fitted dose curve at least 0.9, where 1 is the maximum;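 also: hits increase reporter signal over DMSO so potencies reflect activators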). Conditions: HepG2 Attagene TRANS reporter, ERRg transactivation. The essentials: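 Transient HepG2 transfectants, 24 h compound exposure, GAL4-UAS reporter mRNA by RT-PCR/6-FAM labelling/capillary electrophoresis; positive direction vs DMSO.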

Test [2] deals with Bile acid receptor (Homo sapiens) (UniProt Q96RI1). The test is described as follows: ATG_FXR_TRANS: Attagene TRANS-FACTORIAL HepG2 Assay for Farnesoid X Receptor (FXR) (AID 2282979; active = hit-call score of the fitted dose curve at least 0.9, where 1 is the maximum;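 also: hits raise reporter mRNA above DMSO so AC50 marks FXR activation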). Conditions: HepG2 Attagene TRANS FXR-GAL4 reporter transcription. In short, it runs like this: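 HepG2 cells transiently transfected with reporter constructs in which a chimeric FXR-GAL4 protein drives a GAL4-UAS reporter; 24 h compound exposure. Reporter mRNA measured by RT-PCR, FAM labelling, HpaI digestion and capillary electrophoresis; gain-of-signal versus DMSO.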
Bile acid receptor (Homo sapiens), sequence (Q96RI1 whole entry, looked up, the tested form may be a part): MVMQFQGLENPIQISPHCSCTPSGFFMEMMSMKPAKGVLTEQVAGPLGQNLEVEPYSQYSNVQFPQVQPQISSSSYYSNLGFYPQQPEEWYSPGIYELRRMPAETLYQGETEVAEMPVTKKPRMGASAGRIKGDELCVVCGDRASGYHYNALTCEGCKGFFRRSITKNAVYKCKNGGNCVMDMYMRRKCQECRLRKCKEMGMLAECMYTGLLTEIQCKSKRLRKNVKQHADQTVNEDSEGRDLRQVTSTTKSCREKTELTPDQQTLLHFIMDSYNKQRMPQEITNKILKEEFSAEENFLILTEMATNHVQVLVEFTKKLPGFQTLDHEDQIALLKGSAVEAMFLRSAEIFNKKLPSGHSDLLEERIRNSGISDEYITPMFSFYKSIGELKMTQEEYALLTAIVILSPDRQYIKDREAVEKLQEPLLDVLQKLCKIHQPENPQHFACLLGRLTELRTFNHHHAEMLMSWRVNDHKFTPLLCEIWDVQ

The target in test [3] is Oxysterols receptor LXR-beta (Homo sapiens) (UniProt P55055). In words: ATG_LXRb_TRANS: Attagene TRANS-FACTORIAL HepG2 Assay for human Liver X Receptor beta (LXRb) (AID 2282981; active = hit-call score of the fitted dose curve at least 0.9, where 1 is the maximum). Conditions: HepG2 Attagene TRANS GAL4-LXRb reporter, mRNA. The essentials:
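HepG2 cells transiently transfected with multiple reporter transcription units carrying chimeric NR-Gal4 proteins acting on GAL4-UAS reporters; compound exposure 24 h. Reporter mRNA quantified by RT-PCR, 6-FAM labelling, HpaI digestion and capillary electrophoresis; gain of signal versus DMSO.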

Test [4] is described as follows: ATG_M_06_TRANS: Attagene TRANS-FACTORIAL HepG2 Assay for M06 Transcription Factor (Internal Marker) (AID 2282983; active = hit-call score of the fitted dose curve at least 0.9, where 1 is the maximum). Conditions: HepG2 Attagene TRANS M06 internal marker reporter. In short, it runs like this: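 HepG2 cells transiently transfected with multiplexed GAL4-UAS reporter transcription units; after 24 h compound exposure, reporter mRNA measured by RT-PCR, FAM-labelled primer extension, HpaI digestion and capillary electrophoresis. Gain-of-signal fitted versus DMSO baseline; background control readout.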

The nature of test [5]: ATG_M_32_TRANS: Attagene TRANS-FACTORIAL HepG2 Assay for M32 Transcription Factor (Internal Marker) (AID 2282984; active = hit-call score of the fitted dose curve at least 0.9, where 1 is the maximum). To be noted: HepG2 Attagene TRANS M32 internal marker reporter. In short, it runs like this: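 HepG2 cells transiently transfected with multiple GAL4-UAS reporter transcription units, dosed for 24 hours; reporter mRNA quantified by RT-PCR, 6-FAM primer extension, HpaI digestion and capillary electrophoresis. Gain-of-signal fitted versus DMSO baseline; internal background-control marker.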

For test [6], the target named is Transcriptional activator Myb (Homo sapiens) (UniProt P10242). In words: ATG_Myb_CIS: Attagene CIS-FACTORIAL HepG2 Assay for human Myeloblastosis (Myb) Proto-Oncogene Transcription Factor (AID 2282986). To be noted: HepG2 Attagene CIS-FACTORIAL Myb reporter transcription; actives raise or lower the signal. In short, it runs like this:
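Transiently transfected HepG2 cells carrying a multiplexed cis-promoter reporter set report endogenous Myb activity after 24 h compound exposure. Reporter mRNA is read by RT-PCR with capillary electrophoresis of fluorescent products, fitted bidirectionally against DMSO.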

Test [7] has as its target Nuclear respiratory factor 1 (Homo sapiens) (UniProt Q16656). The test is described as follows: ATG_NRF1_CIS: Attagene CIS-FACTORIAL HepG2 Assay for human Nuclear Respiratory Factor 1 (NRF1) Orphan Gene (AID 2282987). To be noted: HepG2 NRF1 cis-element reporter, Attagene multiplex; actives raise or lower the signal. In short, it runs like this: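 HepG2 cells transiently transfected with multiple cis-regulated reporter units, exposed 24 h. Reporter mRNAs measured by RT-PCR, fluorescent labelling, HpaI digestion and capillary electrophoresis; bidirectional fitting against DMSO.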

The nature of test [8]: ATG_NFI_CIS: Attagene CIS-FACTORIAL HepG2 Assay for human Nuclear Factor I (NFI) (AID 2282989). Conditions: HepG2 cis-regulatory reporter, NFI response element transcription; actives raise or lower the signal. In short, it runs like this:
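Reporter transcripts were measured by RT-PCR with fluorescent primer extension and capillary electrophoresis 24 h post-treatment. HepG2 cells carried transiently transfected cis-regulated reporter constructs reporting endogenous factor activity; gain or loss fitted against DMSO baseline.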

Test [9] has as its target Myc proto-oncogene protein (Homo sapiens) (UniProt P01106). The test is described as follows: ATG_Myc_CIS: Attagene CIS-FACTORIAL HepG2 Assay for human Myelocytomatosis (Myc) Proto-Oncogene Transcription Factor (AID 2282990). To be noted: HepG2, Attagene cis-reporter transcription factor activity; actives raise or lower the signal. In short, it runs like this: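 DMSO-normalised, bidirectionally fitted reporter mRNA signal. HepG2 cells transfected with cis reporter constructs, treated 24 h; transcripts detected by RT-PCR, 6-FAM primer extension and CE.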

The nature of test [10]: ATG_NRF2_ARE_CIS: Attagene CIS-FACTORIAL HepG2 Assay for human Nuclear Factor Erythroid 2 Related Factor 2 (NFR2) response to Antioxidant Response Elements (ARE) (AID 2282992).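 As to AC50: reporter mRNA level measured by RT-PCR and capillary electrophoresis fluorescence.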 Conditions: HepG2 Attagene ARE/NRF2 reporter, transcription factor activity; actives raise or lower the signal. In short, it runs like this:
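Transient MRTU transfection of HepG2; 24 h compound exposure; TriZol RNA, RT with oligo(dT), PCR, 6-FAM primer extension, HpaI cut, CE. Bidirectional fit vs DMSO.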

Test [11] is described as follows: ATG_Oct_MLP_CIS: Attagene CIS-FACTORIAL HepG2 Assay for human Octamer-Binding Transcription Factor (Oct) (AID 2282993). Conditions: HepG2 Attagene cis-factorial Oct reporter, mRNA; actives raise or lower the signal. The essentials: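 Readout is reporter transcript level from RT-PCR with fluorescent primer extension and capillary electrophoresis, fitted in both directions against DMSO. Transfected HepG2 reporter units report endogenous factor activity after 24 h dosing.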

The nature of test [12]: BSK_3C_TissueFactor: BioMAP Diversity Plus: 3C Assay for Tissue Factor Biomarker Activity (AID 2282997). Conditions: BioMAP 3C HUVEC, tissue factor biomarker readout; actives raise or lower the signal. The essentials:
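Primary human umbilical vein endothelial cells in the 3C system were exposed to test chemical for 24 h, then Tissue Factor measured by ELISA. Activity was fitted bidirectionally against DMSO as negative control and baseline.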

Test [13] is described as follows: BSK_3C_uPAR: BioMAP Diversity Plus: 3C Assay for Urokinase-type plasminogen activator receptor (uPAR) Biomarker Activity (AID 2282998). Conditions: BioMAP 3C HUVEC, uPAR biomarker ELISA; actives raise or lower the signal. The essentials:
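Cell-surface uPAR on HUVEC (3C system) read by ELISA at 24 h post-treatment, with DMSO as baseline and fitting in both directions. Parallel cultures stained with SRB to flag overt cytotoxicity.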
On the technique in general: An ELISA detects its analyte on a solid surface through an enzyme-linked reagent.

Test [14] concerns the target Glucocorticoid receptor (Homo sapiens) (UniProt P04150). In words: ATG_GR_TRANS: Attagene TRANS-FACTORIAL HepG2 Assay for human Glucocorticoid Receptor (GR) (AID 2282978; active = hit-call score of the fitted dose curve at least 0.9, where 1 is the maximum;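 also: activators score as hits since higher reporter transcript over DMSO is fitted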). To be noted: HepG2 Attagene TRANS GR reporter, mRNA transcription. The essentials: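 HepG2 cells transiently transfected with GAL4-UAS reporter units and exogenous GR-Gal4 chimera, dosed 24 h. Reporter mRNA by RT-PCR, FAM labeling, HpaI digest and capillary electrophoresis; gain-of-signal fit versus DMSO.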

Test [15] concerns the target Oxysterols receptor LXR-alpha (Homo sapiens) (UniProt Q13133). The test is described as follows: ATG_LXRa_TRANS: Attagene TRANS-FACTORIAL HepG2 Assay for human Liver X Receptor alpha (LXRa) (AID 2282980; active = hit-call score of the fitted dose curve at least 0.9, where 1 is the maximum). To be noted: HepG2 Attagene TRANS reporter, LXRa transactivation. The essentials: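 HepG2 cells were transiently transfected with multiplexed reporter units driven by chimeric LXRa–GAL4 fusion proteins, then dosed for 24 h. Reporter mRNA was quantified by RT-PCR, fluorescent labelling and capillary electrophoresis; gain of signal fitted against DMSO baseline.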

In test [16] the target is Hepatocyte nuclear factor 4-alpha (Homo sapiens) (UniProt P41235). The test is described as follows: ATG_HNF4a_TRANS: Attagene TRANS-FACTORIAL HepG2 Assay for human Hepatocyte Nuclear Factor 4 alpha (HNF4a) (AID 2282982; active = hit-call score of the fitted dose curve at least 0.9, where 1 is the maximum). Conditions: HepG2 HNF4a transactivation reporter, mRNA readout. In short, it runs like this:
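HepG2 cells transiently transfected with multiplexed GAL4-UAS reporter units responsive to chimeric NR-GAL4 proteins; compound exposure 24 h. Reporter mRNA quantified by RT-PCR, 6-FAM labelling, HpaI digestion and capillary electrophoresis; gain of signal versus DMSO baseline.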

A short description of test [17]: ATG_NF_kB_CIS: Attagene CIS-FACTORIAL HepG2 Assay for human Nuclear Factor Kappa B (NF-kB) (AID 2282991). Conditions: HepG2 Attagene cis-factorial NF-kB reporter mRNA; actives raise or lower the signal. The essentials: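 HepG2 cells transfected with cis-promoter-driven reporter units, so endogenous transcription factor activity is measured. Reporter mRNA quantified 24 h after dosing by RT-PCR and capillary electrophoresis, with bidirectional fitting against DMSO.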

Test [18] deals with Cellular tumor antigen p53 (Homo sapiens) (UniProt P04637). In words: ATG_p53_CIS: Attagene CIS-FACTORIAL HepG2 Assay for human p53 Transcription Factor (AID 2282994). To be noted: HepG2 p53 cis-element reporter, Attagene mRNA; actives raise or lower the signal. The essentials: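 HepG2, transient MRTU transfection (cis promoter elements, endogenous TFs); 24 h dosing; RNA isolation, RT-PCR, 6-FAM primer extension, HpaI digest, CE fluorescence; bidirectional fit vs DMSO.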

Test [19] concerns the target Nuclear receptor subfamily 4 group A member 2 (Homo sapiens) (UniProt P43354). In words: ATG_NURR1_TRANS: Attagene TRANS-FACTORIAL HepG2 Assay for human Nuclear Receptor Related Protein 1 (NURR1) (AID 2282985; active = hit-call score of the fitted dose curve at least 0.9, where 1 is the maximum). To be noted: HepG2 Attagene TRANS reporter, mRNA readout. The essentials:
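HepG2 cells transiently transfected with GAL4-UAS reporter units and chimeric NR-Gal4 constructs; chemical exposure 24 h. Reporter mRNA quantified by RT-PCR, fluorescent labelling and capillary electrophoresis; gain of signal fitted relative to DMSO baseline.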

Myc proto-oncogene protein (Homo sapiens), sequence (P01106 whole entry, looked up): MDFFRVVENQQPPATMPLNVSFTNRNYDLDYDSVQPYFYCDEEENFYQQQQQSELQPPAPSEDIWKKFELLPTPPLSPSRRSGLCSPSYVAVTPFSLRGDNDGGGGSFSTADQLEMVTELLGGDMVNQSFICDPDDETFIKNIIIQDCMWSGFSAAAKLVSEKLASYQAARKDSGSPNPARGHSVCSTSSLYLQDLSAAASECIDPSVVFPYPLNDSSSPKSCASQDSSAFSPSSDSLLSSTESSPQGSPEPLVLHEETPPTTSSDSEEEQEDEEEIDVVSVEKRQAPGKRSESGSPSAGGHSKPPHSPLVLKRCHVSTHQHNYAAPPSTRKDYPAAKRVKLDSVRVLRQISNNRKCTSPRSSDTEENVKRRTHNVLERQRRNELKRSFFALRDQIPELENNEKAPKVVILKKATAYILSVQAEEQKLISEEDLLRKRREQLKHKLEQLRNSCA
Nuclear respiratory factor 1 (Homo sapiens), sequence (Q16656 whole entry, looked up): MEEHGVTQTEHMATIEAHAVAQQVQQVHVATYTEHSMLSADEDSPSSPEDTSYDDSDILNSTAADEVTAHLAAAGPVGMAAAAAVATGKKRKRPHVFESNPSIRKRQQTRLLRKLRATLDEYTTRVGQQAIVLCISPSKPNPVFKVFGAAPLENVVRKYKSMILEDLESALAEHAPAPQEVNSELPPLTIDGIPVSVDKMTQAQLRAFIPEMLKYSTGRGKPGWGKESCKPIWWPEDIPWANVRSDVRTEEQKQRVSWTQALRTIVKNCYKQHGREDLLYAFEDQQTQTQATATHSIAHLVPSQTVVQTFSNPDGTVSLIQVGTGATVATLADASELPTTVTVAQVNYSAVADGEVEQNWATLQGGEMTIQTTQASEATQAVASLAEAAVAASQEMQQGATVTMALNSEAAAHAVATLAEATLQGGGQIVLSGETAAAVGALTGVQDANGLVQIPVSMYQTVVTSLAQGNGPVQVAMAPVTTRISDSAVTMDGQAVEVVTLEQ
Hepatocyte nuclear factor 4-alpha (Homo sapiens), sequence (P41235 whole entry, looked up, the tested form may be a part): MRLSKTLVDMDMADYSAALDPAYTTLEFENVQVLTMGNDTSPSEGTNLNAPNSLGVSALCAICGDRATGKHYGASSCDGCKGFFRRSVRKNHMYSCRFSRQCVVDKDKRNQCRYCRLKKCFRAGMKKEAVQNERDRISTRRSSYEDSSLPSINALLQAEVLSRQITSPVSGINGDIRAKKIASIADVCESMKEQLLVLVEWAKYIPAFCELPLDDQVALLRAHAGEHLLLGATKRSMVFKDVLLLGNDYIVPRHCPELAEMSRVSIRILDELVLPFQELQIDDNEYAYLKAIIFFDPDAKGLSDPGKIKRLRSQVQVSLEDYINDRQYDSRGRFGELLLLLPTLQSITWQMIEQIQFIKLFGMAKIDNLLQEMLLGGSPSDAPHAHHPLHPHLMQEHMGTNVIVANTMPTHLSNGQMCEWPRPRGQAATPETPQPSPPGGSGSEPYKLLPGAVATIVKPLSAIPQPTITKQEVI
Oxysterols receptor LXR-beta (Homo sapiens), sequence (P55055 whole entry, looked up, the tested form may be a part): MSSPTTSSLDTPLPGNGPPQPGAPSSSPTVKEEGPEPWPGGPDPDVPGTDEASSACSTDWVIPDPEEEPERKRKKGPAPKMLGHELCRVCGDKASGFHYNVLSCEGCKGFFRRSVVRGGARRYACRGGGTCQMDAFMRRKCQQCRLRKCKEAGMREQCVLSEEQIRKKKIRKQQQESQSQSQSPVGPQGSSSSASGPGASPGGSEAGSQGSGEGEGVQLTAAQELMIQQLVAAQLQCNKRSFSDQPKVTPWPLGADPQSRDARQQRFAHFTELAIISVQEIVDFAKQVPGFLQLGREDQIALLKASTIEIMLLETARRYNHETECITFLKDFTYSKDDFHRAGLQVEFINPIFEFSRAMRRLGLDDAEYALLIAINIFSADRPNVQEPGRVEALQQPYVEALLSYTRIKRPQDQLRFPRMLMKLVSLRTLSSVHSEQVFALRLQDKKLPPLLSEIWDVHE
Glucocorticoid receptor (Homo sapiens), sequence (P04150 whole entry, looked up, the tested form may be a part): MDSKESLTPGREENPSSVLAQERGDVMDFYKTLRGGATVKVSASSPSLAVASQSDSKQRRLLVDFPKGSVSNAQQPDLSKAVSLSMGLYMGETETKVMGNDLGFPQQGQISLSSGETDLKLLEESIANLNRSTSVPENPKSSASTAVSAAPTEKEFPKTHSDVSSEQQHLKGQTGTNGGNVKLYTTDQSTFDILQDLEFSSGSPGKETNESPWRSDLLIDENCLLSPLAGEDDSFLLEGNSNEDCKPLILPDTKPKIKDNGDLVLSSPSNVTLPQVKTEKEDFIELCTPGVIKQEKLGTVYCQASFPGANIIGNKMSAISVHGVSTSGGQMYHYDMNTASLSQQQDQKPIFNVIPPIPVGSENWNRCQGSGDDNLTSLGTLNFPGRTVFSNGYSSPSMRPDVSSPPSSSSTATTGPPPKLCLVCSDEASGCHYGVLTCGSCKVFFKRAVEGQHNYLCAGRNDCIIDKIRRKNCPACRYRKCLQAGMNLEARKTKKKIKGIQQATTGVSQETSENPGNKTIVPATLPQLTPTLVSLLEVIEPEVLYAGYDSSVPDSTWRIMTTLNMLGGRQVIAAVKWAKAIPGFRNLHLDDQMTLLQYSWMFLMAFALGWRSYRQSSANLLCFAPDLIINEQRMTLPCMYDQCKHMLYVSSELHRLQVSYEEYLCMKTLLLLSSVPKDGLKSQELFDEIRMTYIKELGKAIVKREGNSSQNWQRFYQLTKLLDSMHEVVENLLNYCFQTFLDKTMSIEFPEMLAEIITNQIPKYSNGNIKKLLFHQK
Transcriptional activator Myb (Homo sapiens), sequence (P10242 whole entry, looked up): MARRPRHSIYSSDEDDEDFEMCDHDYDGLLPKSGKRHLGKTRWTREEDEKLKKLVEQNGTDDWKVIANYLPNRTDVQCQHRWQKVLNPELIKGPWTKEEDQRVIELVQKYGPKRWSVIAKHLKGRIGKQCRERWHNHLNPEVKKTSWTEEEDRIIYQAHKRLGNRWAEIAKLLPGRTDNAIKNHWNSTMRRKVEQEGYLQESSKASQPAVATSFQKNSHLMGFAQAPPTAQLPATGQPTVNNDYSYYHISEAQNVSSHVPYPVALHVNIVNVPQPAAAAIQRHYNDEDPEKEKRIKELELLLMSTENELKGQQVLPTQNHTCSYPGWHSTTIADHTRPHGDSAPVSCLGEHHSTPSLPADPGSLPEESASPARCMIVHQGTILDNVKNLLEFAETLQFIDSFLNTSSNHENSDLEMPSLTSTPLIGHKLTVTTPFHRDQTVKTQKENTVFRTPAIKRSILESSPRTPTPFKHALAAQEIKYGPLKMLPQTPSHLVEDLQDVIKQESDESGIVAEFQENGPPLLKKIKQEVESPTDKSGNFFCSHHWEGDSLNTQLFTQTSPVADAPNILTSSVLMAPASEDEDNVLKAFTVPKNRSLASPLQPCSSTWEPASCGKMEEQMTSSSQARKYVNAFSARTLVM
Estrogen-related receptor gamma (Homo sapiens), sequence (P62508 whole entry, looked up, the tested form may be a part): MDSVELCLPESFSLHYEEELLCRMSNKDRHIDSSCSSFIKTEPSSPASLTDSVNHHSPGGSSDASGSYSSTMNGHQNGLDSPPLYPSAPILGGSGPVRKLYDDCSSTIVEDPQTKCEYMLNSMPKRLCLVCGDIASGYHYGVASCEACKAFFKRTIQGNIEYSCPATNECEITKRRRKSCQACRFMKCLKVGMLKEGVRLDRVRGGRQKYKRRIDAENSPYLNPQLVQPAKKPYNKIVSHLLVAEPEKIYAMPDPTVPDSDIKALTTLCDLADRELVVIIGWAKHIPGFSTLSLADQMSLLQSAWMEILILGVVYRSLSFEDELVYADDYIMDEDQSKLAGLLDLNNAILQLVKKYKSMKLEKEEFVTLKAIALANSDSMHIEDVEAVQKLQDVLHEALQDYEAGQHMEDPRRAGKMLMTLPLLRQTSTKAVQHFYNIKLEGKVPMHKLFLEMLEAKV
Oxysterols receptor LXR-alpha (Homo sapiens), sequence (Q13133 whole entry, looked up, the tested form may be a part): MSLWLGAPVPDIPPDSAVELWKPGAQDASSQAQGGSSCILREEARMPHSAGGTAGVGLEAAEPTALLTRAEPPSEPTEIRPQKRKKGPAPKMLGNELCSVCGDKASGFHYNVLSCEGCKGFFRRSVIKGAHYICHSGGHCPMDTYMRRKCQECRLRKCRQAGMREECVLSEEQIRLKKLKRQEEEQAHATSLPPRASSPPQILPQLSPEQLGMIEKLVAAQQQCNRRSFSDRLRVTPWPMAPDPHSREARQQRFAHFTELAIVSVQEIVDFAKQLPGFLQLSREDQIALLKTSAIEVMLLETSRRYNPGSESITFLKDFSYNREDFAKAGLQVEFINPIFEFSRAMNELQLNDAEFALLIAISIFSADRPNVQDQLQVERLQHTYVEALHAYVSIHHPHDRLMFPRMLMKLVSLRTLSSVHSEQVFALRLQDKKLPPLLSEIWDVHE

In the case of `Cc1ccn2nc(S(=O)(=O)Nc3c(F)cccc3F)nc2n1`, the result in [1], in [2], in test [3], in test [4], in [5] and in test [6] was inactive. Further, the outcome in [7], in test [8], in [9], in [10], in test [11] and in test [12] was inactive. Further, in test [13], the result was inactive.

Turning to `CCC(=NOC/C=C/Cl)C1=C(O)CC(C2CCOCC2)CC1=O` (configuration not stated), the compound was classed as inactive in test [1], in test [14], in test [15], in test [3], in [16] and in test [5]. Further, the call in test [6], in test [7], in test [8], in [9], in test [17] and in [10] was inactive. Further, the compound was classed as inactive in test [11], in test [18], in [12] and in [13].

Consider `CCOP(=S)(OCC)SCCSCC`, for which the call in test [3], in test [16], in test [4], in [6], in test [7] and in test [8] was inactive. The call in test [9], in test [17], in [11], in test [12] and in [13] was inactive. Also, the AC50 in test [10] was 33.7 µM (active).

For the compound `CCOP(=S)(OCC)Oc1ccc([N+](=O)[O-])cc1`, the compound was called inactive in test [14], in [3], in [16], in [4], in [19] and in test [6]. The compound was called inactive in test [8], in test [9], in [17], in test [12] and in [13]. The AC50 in [10] is 23.5 µM (active); in test [11] it was 50 µM (active).

On to `O=C(O)c1cc(Oc2ccc(C(F)(F)F)cc2Cl)ccc1[N+](=O)[O-]`, for which the outcome in test [14], in test [3], in test [16], in test [5], in [6] and in test [7] was inactive. In addition, the call in test [8], in test [9], in test [17], in test [10], in test [11] and in test [12] was inactive. For the same compound, in [13], the AC50 is 29.2 µM (active).

(Values after PubChem BioAssay (EPA / NIEHS).)
